Measurements from PMC4336329 (PLoS ONE, 2015).
In all, about 310,000 compounds went through this assay and about 14,000 (4.5%) showed an effect of 50% or more. Effects have a minus sign here. The sample holds strong results, similar compounds and a random draw of the others, so the mix is not that of the screen.

biological target: human ether-à-go-go-related gene (hERG) potassium channel (human, UniProt Q12809); test: primary screen, population patch clamp on CHO cells stably expressing hERG; higher = less effect of the substance
Sequence (Q12809 whole entry, looked up): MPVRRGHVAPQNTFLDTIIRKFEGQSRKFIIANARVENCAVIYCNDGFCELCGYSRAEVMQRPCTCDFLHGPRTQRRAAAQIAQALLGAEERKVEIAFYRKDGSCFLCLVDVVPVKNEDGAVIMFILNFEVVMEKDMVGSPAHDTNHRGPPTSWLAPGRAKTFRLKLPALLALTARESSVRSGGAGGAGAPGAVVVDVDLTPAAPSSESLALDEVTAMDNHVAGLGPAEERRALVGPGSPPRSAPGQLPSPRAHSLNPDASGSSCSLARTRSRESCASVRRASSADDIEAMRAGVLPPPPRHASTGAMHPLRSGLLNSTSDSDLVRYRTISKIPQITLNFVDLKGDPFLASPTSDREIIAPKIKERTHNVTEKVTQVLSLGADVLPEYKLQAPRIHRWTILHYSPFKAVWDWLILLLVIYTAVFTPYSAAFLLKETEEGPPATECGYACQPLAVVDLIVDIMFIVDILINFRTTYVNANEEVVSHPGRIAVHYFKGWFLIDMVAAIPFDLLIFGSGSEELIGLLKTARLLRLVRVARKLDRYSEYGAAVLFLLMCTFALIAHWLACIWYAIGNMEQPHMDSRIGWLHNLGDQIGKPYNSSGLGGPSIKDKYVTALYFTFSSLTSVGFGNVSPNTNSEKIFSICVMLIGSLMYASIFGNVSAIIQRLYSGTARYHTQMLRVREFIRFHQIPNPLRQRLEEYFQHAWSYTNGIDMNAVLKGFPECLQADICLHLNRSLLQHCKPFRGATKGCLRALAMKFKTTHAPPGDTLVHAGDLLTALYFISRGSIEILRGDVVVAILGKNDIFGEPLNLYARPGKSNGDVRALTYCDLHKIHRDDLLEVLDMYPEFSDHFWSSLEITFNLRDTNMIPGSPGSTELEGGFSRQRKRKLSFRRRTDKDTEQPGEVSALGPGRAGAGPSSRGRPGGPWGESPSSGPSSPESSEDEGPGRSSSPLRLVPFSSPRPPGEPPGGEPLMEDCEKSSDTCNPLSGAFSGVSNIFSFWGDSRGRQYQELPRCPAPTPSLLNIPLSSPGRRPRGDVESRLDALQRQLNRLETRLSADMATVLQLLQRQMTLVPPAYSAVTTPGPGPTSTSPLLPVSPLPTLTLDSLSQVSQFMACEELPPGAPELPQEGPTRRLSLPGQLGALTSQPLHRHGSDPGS
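Further: peak tail current of the secondary pulse compared with the same well before compound.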

| SMILES | hERG current change (%, negative = inhibition) at 10uM [%] |
| --- | --- |
| CCOC(=O)c1c(NC(=O)CCS(=O)(=O)c2ccccc2)sc2c1CC(C)(C)NC2(C)C | -44.9 |
| COc1ccc2c(c1)[nH]c1c(=O)n(/N=C/c3ccc(OC)c(CN4CCCCC4)c3)cnc12 | -64.3 |
| COc1cc2c(cc1OC)-c1cc(Nc3ccc(C)cc3)nc(=O)n1CC2 | -8.97 |
| O=C(NCCO)N1c2ccccc2Sc2ccccc21 | 5.99 |
| Cc1noc(NS(=O)(=O)c2ccc(NC(=O)CSc3nc4ccccc4s3)cc2)c1C | -2.99 |
| O=C(N/N=C/c1ccc(O)cc1)c1ccc(COc2cc(Cl)ccc2Cl)o1 | 7.07 |
| Cc1ccccc1OCC(=O)Nc1cc(Cl)ccc1Oc1ccccc1 | 0.121 |
| O=C(Cc1ccc([N+](=O)[O-])cc1)OCc1ccc([N+](=O)[O-])cc1 | 19.2 |
| C=CCNC(=O)c1cc(-c2ccc(Br)cc2)on1 | 1.88 |
| COc1ccc(C(=O)/C(=C/N(C)C)S(=O)(=O)c2ccccc2)cc1 | 10.8 |
| CCOC(=O)C1=C(N)Oc2cc(O)ccc2C1c1cccc([N+](=O)[O-])c1 (centres unmarked) | -11.3 |
| CCOC(=O)c1ccc(COC(=O)c2cc3ccccc3oc2=O)o1 | -48.6 |
| Cn1cnnc1Sc1ccc(C(F)(F)F)cc1[N+](=O)[O-] | 2.45 |
| COc1ccc(Cl)cc1Nc1cc(C)nc2ccccc12 | -73 |
| Nc1nnnn1/N=C\c1ccc(Cl)c([N+](=O)[O-])c1 | 3.26 |
| Clc1cccc(-c2cc3nc4c(c(N5CCOCC5)n3n2)CCCC4)c1 | -6.06 |
| COc1ccc(Cc2noc(CN3CCCN(C4Cc5ccccc5C4)CC3)n2)cc1OC | -67 |
| COc1ccc(CN(Cc2cc3ccc(C)cc3[nH]c2=O)Cc2nnnn2C2CCCC2)cc1 | -21.4 |
| O=C1CCN(CCc2ccccc2)CCN1[C@H](COc1ccccc1)c1ccccc1 | -75.9 |
| CC(C)Oc1ccc(C2CC(=O)N(Nc3ccc([N+](=O)[O-])cc3[N+](=O)[O-])C2=O)cc1 (centres unmarked) | -15.6 |
| O=C(Nc1ccccc1N1CCCCC1)c1ccccc1F | -14.5 |

| SMILES | hERG current change (%, negative = inhibition) at 10uM [%] |
| --- | --- |
| CCOc1ccc(C(=O)NCC(=O)Nc2ncccc2C)cc1OCC | 18 |
| Cc1ccc(S(=O)(=O)N2c3ccccc3OCC2c2ccccc2)cc1 (centres unmarked) | 23 |
| CCC(=O)c1ccccc1OCCCN1C(=O)NC(C)(C)C1=O | 0.00578 |
| CCOC(=O)CNC(=O)Nc1ccccc1C(=O)OC | 15.1 |
| COc1ccc(NC(=O)c2ccc(-c3ccc(-c4noc(C)n4)cc3C)cc2)cc1N1CCN(C)CC1.Cl | -76 |
| Cn1cc(/C=N\NC(=O)C2COc3ccccc3O2)c2ccccc21 (centres unmarked) | 9.62 |
| CCCS(=O)(=O)N1CCCC(C(=O)NCCc2ccccc2)C1 (centres unmarked) | -1.02 |
| c1ccc(-c2ccc(-c3[nH]ncc3CN3CCC(N4CCSCC4)CC3)cc2)cc1 | -80.7 |
| Cc1csc(NC(=O)c2ccc(C)s2)n1 | 6.99 |
| O=C(NCc1ccco1)c1ccc(F)c(S(=O)(=O)N2CCCCC2)c1 | -11.3 |
| COC(=O)c1cc(C)sc1NC(=O)CN1CCN(C(=O)c2ccco2)CC1 | -30 |
| Cc1cc(C)n2nc(SCC(=O)Nc3ccccc3)nc2n1 | -4.16 |
| COc1ccc(C(=O)N/C(=C\c2ccco2)C(=O)NCc2ccco2)cc1 | -19.7 |
| CC(=O)Nc1ccc(NC(=O)CSc2ncnc3sc(C)c(C)c23)cc1 | 8.58 |
| CCC(C)N(C(=O)Cn1nnc2ccccc21)C(C(=O)Nc1ccc(F)cc1)c1cccc(OC)c1 (centres unmarked) | -18.8 |
| O=C(Nc1cc(C(=O)N2CCCC2)ccc1N1CCCC1)c1ccccc1 | -75.6 |
| Cn1c(=O)oc2cc(S(=O)(=O)NCCC(=O)N3CCN(c4ccccc4F)CC3)ccc21 | -17 |
| CC(=O)N1CCN(Cc2nc3cc(NC(=O)COc4cccc(C)c4)ccc3n2C)CC1.Cl | -15.3 |
| COc1ccc(Cl)cc1Nc1nc(C)cc(C)c1C(N)=O | 14.3 |
| Cc1ccc(C(=O)Nc2cccc(NC(=O)c3ccc(C)cc3)n2)cc1 | 2.01 |
